# Assay results as given in PubChem BioAssay (NCATS).
# Several values for one entry are separate records, joined by “and”; a condition that tells them apart may be missing. Equal values may be shown once. Activity calls are given as the source filed them. Entries that show only a call come without a potency. Unless noted, calls follow the shape of the full dose curve.
# Target: Estrogen receptor (Homo sapiens) (UniProt P03372)
# Test: qHTS assay for small molecule antagonists of estrogen receptor alpha signaling (AID 588513; active = well fitted curve in the direction sought with a large enough effect in the signal ratio, with a control signal flat, not every such curve was filed as active; inconclusive = small, poorly fitted or top-dose-only effect, or effect the other way, or a change in a side signal; inactive = no such curve, though single readings can be large or run the other way; the % refers to the signal ratio; also: potency is read from the fitted curve at half-maximal effect)
# Settings: ER-alpha-UAS-bla HEK293, beta-lactamase ratio, antagonist mode; series mostly up to 76.9 µM
# Outline: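 Antagonist mode: inhibition of 0.5 nM 17-beta-estradiol-driven beta-lactamase reporter in HEK 293 ER-alpha-UAS-bla cells, 18 h at 37C, CCF4 readout after 2 h at RT. Normalised to estradiol and DMSO; titration fitted to Hill.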
# Chain of Estrogen receptor (Homo sapiens) (P03372 whole entry, looked up): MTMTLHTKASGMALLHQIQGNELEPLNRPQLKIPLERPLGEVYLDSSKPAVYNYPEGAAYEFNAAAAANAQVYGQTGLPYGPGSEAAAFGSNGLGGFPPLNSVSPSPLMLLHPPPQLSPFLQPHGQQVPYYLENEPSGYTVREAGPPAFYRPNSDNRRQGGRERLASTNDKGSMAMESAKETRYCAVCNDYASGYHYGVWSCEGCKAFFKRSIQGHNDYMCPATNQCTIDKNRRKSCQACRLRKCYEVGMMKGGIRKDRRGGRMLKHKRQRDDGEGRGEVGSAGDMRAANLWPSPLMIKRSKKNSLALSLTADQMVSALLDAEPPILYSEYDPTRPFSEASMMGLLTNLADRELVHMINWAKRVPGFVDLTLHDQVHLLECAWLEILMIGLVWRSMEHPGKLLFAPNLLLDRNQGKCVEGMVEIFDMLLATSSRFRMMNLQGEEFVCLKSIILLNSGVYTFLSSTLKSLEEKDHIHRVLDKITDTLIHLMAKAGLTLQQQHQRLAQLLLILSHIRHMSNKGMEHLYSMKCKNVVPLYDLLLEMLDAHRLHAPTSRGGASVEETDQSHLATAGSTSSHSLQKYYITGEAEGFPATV
row,Structure (SMILES),Potency
1,O=C(O)c1cc(O)c2c(c1)C(=O)c1cccc(O)c1C2=O,inactive
2,CCn1cc(C(=O)O)c(=O)c2ccc(C)nc21,inactive
3,CC1=C(/C=C/C(C)=C/C=C/C(C)=C/C(=O)Nc2ccc(O)cc2)C(C)(C)CCC1,15.8 µM [inconclusive] (active)
4,O=c1[nH]cnc2c1ncn2[C@H]1CC[C@@H](CO)O1,inactive

# Target: Bile acid receptor (Homo sapiens) (UniProt Q96RI1)
# Test: qHTS assay for small molecule antagonists of farnesoid X receptor signaling (AID 588526)
# Settings: HEK293T FXR-UAS-bla, beta-lactamase ratio, antagonist mode; series mostly up to 76.7 µM
# Outline: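 Concentration-response titrations were fitted to the Hill equation for half-maximal inhibition and maximal response, with data normalised to 50 uM chenodeoxycholic acid and DMSO control wells. Cells: FXR-UAS-bla HEK293T, dialyzed FBS.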
# Chain of Bile acid receptor (Homo sapiens) (Q96RI1 whole entry, looked up): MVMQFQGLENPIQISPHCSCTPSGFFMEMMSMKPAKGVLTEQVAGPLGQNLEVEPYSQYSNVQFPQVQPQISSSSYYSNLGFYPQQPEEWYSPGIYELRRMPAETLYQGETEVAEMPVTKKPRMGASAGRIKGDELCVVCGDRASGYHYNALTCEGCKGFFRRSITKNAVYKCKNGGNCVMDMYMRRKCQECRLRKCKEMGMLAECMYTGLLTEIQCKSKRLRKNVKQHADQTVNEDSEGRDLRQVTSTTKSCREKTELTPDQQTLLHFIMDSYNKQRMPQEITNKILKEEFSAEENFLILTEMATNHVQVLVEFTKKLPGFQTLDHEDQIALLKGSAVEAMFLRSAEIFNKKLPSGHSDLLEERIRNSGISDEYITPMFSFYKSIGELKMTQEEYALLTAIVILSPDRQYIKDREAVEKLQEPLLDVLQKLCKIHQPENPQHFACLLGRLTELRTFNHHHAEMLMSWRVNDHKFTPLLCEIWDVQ
row,Structure (SMILES),outcome
1,CCn1cc(C(=O)O)c(=O)c2ccc(C)nc21,inactive
2,O=c1c(O)c(-c2ccc(O)cc2)oc2cc(O)cc(O)c12,inactive
3,O=C(O)c1cc(-c2ccccc2)nc2ccccc12,inactive
4,O=C(O)Cc1cccc2ccccc12,inactive

# Target: Glucocorticoid receptor (Homo sapiens) (UniProt P04150)
# Test: qHTS assay for small molecule agonists of glucocorticoid receptor signaling (AID 588532; active = well fitted curve in the direction sought with a large enough effect in the signal ratio, with a control signal flat; inconclusive = small, poorly fitted or top-dose-only effect, or a change in a side signal; inactive = no such curve, though single readings can be large or run the other way; the % refers to the signal ratio)
# Settings: HeLa MMTV-bla, beta-lactamase ratio, agonist, 18 h; stronger effect = higher value; percent of dexamethasone control, DMSO zero
# Outline: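 Titration series, up to 92 uM, applied to GRE-bla HeLa cells for 18 h at 37 C. Detection by CCF4 FRET substrate after 2 h at RT.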
# Chain of Glucocorticoid receptor (Homo sapiens) (P04150 whole entry, looked up): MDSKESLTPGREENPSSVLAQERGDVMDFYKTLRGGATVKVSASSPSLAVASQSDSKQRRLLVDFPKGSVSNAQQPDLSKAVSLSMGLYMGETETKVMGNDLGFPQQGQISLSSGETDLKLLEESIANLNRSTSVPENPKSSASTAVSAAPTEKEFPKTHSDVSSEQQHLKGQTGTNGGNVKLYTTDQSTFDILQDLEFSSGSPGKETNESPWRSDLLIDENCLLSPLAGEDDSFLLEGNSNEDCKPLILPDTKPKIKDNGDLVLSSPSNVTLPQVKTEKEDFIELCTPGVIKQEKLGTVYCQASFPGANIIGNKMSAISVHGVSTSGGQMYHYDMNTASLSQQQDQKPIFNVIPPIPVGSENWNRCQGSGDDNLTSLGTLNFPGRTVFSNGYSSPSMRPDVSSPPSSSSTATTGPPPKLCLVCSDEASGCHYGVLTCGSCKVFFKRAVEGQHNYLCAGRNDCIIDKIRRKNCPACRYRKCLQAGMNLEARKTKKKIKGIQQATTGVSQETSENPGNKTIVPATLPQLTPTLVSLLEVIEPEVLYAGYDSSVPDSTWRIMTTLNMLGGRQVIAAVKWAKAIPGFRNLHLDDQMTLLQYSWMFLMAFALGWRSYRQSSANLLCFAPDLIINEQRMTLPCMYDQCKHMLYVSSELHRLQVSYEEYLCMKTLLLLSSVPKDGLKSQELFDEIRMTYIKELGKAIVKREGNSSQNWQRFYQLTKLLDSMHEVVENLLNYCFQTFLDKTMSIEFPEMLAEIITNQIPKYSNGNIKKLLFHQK
row,Structure (SMILES),activation
1,O=C(O)c1cc(O)c2c(c1)C(=O)c1cccc(O)c1C2=O,1.5% (inactive)
2,O=c1c(O)c(-c2ccc(O)cc2)oc2cc(O)cc(O)c12,-2.66% (inactive) and -3.79% (inactive)
3,O=c1cc(-c2ccccc2)oc2cc(O)cc(O)c12,-10.9% (inactive)
4,O=c1[nH]cnc2c1ncn2[C@H]1CC[C@@H](CO)O1,10.5% (inactive) and 6.23% (inactive)

# Tested on: not listed separately
# Test: qHTS assay for small molecule antagonists of peroxisome proliferator-activated receptor delta signaling (AID 588535; active = well fitted inhibition curve with a large enough effect in the signal ratio, with a control signal flat, not every such curve was filed as active; inconclusive = small, poorly fitted or top-dose-only effect, or effect the other way, or a change in a side signal; inactive = no such curve, though single readings can be large or run the other way; the % refers to the signal ratio;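 as to max response: cells co-treated with a PPAR-delta agonist as stimulator during compound exposure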)
# Settings: HEK293T PPARd-UAS-bla, beta-lactamase FRET ratio, 18 h; 460 nm channel
# Outline: (§1)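 GeneBLAzer PPAR-delta-UAS-bla HEK293T cells in medium with 2% charcoal/dextran FBS were preincubated 5 hrs at 37 C, then given compounds, incubated 18 hrs at 37 C, and read by CCF4 beta-lactamase fluorescence; IC50 from Hill fits.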
row,Structure (SMILES),max response
1,O=c1c(O)c(-c2ccc(O)cc2)oc2cc(O)cc(O)c12,-17.2% and 39.5%
2,O=C(O)c1cc(-c2ccccc2)nc2ccccc12,54.7%
3,O=c1[nH]cnc2c1ncn2[C@H]1CC[C@@H](CO)O1,45.2%
4,O=C(O)Cc1cccc2ccccc12,10.6% and 0.107%

# Target: Peroxisome proliferator-activated receptor delta (Homo sapiens) (UniProt Q03181)
# Test: as above
# Settings: HEK293T PPARd-UAS-bla, beta-lactamase FRET ratio, 18 h; series mostly up to 76.7 µM
# Outline: as §1
# Chain of Peroxisome proliferator-activated receptor delta (Homo sapiens) (Q03181 whole entry, looked up): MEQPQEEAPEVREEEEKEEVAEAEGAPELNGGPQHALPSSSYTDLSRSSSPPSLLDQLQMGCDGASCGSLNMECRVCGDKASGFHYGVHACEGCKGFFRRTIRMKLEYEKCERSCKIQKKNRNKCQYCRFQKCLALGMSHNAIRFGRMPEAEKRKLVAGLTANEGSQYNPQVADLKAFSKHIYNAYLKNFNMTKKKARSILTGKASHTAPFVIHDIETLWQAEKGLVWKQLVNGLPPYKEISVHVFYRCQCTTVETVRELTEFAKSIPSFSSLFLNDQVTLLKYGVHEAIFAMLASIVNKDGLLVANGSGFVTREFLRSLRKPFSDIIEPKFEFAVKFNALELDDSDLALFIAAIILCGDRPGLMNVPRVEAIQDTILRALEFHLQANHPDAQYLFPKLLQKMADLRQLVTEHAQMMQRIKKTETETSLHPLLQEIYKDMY
row,Structure (SMILES),outcome
1,O=c1c(O)c(-c2ccc(O)cc2)oc2cc(O)cc(O)c12,inactive
2,O=C(O)c1cc(-c2ccccc2)nc2ccccc12,inactive
3,O=c1[nH]cnc2c1ncn2[C@H]1CC[C@@H](CO)O1,inactive
4,O=C(O)Cc1cccc2ccccc12,inactive

# Target: Vitamin D3 receptor (Homo sapiens) (UniProt P11473)
# Test: qHTS assay for small molecule antagonists of vitamin D receptor signaling (AID 588541);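 also: receptor activated by calcitriol during compound treatment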
# Settings: HEK293T VDR-UAS-bla, beta-lactamase ratio, antagonist mode; series mostly up to 76.7 µM
# Outline: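 VDR-UAS-bla HEK293T cells (2000/well, 2% charcoal-stripped FBS) were treated with titrated compounds plus 1-alpha,25-dihydroxyvitamin D3 (50 nM or 3 nM final) for 16 h at 37 C. CCF4 beta-lactamase fluorescence was read; Hill fits gave IC50.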
# Chain of Vitamin D3 receptor (Homo sapiens) (P11473 whole entry, looked up): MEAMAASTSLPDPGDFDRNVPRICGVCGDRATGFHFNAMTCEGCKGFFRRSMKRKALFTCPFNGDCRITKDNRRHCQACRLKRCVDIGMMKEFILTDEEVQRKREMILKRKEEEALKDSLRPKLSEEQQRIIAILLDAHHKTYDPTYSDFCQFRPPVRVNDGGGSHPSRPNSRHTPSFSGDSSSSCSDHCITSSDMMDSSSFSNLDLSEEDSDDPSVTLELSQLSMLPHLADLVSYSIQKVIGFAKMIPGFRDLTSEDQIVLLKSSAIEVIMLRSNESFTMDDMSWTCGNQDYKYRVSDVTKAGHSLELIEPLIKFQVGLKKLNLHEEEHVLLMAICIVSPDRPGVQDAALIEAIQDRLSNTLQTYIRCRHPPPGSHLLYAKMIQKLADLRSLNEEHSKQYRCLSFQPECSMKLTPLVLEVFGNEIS
row,Structure (SMILES),outcome
1,CC(=O)O[C@]1(C(C)=O)CC[C@H]2[C@@H]3C=C(Cl)C4=CC(=O)[C@@H]5C[C@@H]5[C@]4(C)[C@H]3CC[C@@]21C,inactive
2,CCn1cc(C(=O)O)c(=O)c2ccc(C)nc21,inactive
3,O=C(O)Cc1cccc2ccccc12,inactive

# Target: Vitamin D3 receptor (Homo sapiens) (UniProt P11473)
# Test: qHTS assay for small molecule agonists of vitamin D receptor signaling (AID 588543)
# Settings: HEK293T VDR-UAS-bla, beta-lactamase ratio, 16 h; series mostly up to 76.8 µM
# Outline: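 Agonist-mode beta-lactamase reporter: HEK293T VDR-UAS-bla cells in charcoal-stripped 2% FBS, compound series 16 h 37 C, CCF4 2 h RT. EC50 from Hill fit, scaled against DMSO and 50 nM calcitriol control.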
row,Structure (SMILES),outcome
1,CCn1cc(C(=O)O)c(=O)c2ccc(C)nc21,inactive
2,O=C(O)c1cc(-c2ccccc2)nc2ccccc12,inactive
3,CC1=C(/C=C/C(C)=C/C=C/C(C)=C/C(=O)Nc2ccc(O)cc2)C(C)(C)CCC1,inactive
4,O=C(O)Cc1cccc2ccccc12,inactive
